Paper PMC5540273 (PLoS ONE, 2017)

Key:
Settings in all cases: concentration: 1 μM, replicates: in singlicate; n = 1
CSNK2A1 = system: CSNK2A1
CSNK2A2 = system: CSNK2A2
CTK = system: T1, CTK
T1 construct: gene MATK

DAPK1 = system: DAPK1
DAPK2 = system: DAPK2
DAPK3 = system: DAPK3
DCAMKL1 = system: T2, DCAMKL1
T2 construct: gene DCLK1

DCAMKL2 = system: T3, DCAMKL2
T3 construct: gene DCLK2

DCAMKL3 = system: T4, DCAMKL3
T4 construct: gene DCLK3

DDR1 = system: DDR1
DDR2 = system: DDR2
DLK = system: T5, DLK
T5 construct: gene MAP3K12

DMPK2 = system: T6, DMPK2
T6 construct: gene CDC42BPG

DMPK = system: DMPK
DRAK1 = system: T7, DRAK1
T7 construct: gene STK17A

DRAK2 = system: T8, DRAK2
T8 construct: gene STK17B

DYRK1A = system: DYRK1A
DYRK1B = system: DYRK1B
DYRK2 = system: DYRK2
EGFR = system: EGFR
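Note: KINOMEscan kinase panel screen.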

Row | SMILES | %Inh (CSNK2A1) [%] | %Inh (CSNK2A2) [%] | %Inh (CTK) [%] | %Inh (DAPK1) [%] | %Inh (DAPK2) [%] | %Inh (DAPK3) [%] | %Inh (DCAMKL1) [%] | %Inh (DCAMKL2) [%] | %Inh (DCAMKL3) [%] | %Inh (DDR1) [%] | %Inh (DDR2) [%] | %Inh (DLK) [%] | %Inh (DMPK2) [%] | %Inh (DMPK) [%] | %Inh (DRAK1) [%] | %Inh (DRAK2) [%] | %Inh (DYRK1A) [%] | %Inh (DYRK1B) [%] | %Inh (DYRK2) [%] | %Inh (EGFR) [%]
1 | O=C(Nc1ccccc1F)NC1CCN(c2ccnc(Nc3ccc(F)cc3)n2)C1 (stereo not shown) [GSK1379722] | 0 | 0 | 0 | 0 | 0 | 5 | 0 | 0 | 5 | 3 | 11 | 23 | 1 | 0 | 0 | 0 | 19 | 22 | 0 | 0
2 | OCCOCCn1ccc2ncnc(Nc3ccc(Oc4cccc(Cl)c4)c(Cl)c3)c21 | 0 | 0 | 0 | 0 | 0 | 0 | 36 | 0 | 0 | 0 | 0 | 0 | 0 | 0 | 0 | 0 | 0 | 0 | 0 | 100
3 | CCCc1ccc(S(=O)(=O)NC2CCN(c3ccnc(Nc4ccc(OC)cc4)n3)C2)cc1 (stereo not shown) [GSK1379737] | 0 | 0 | 0 | 0 | 0 | 14 | 7 | 0 | 0 | 15 | 34 | 28 | 94.7 | 0 | 0 | 0 | 19 | 8 | 0 | 32
4 | N#Cc1ccc(Oc2ccc(Nc3ncnc4cc[nH]c34)cc2Cl)cc1 | 48 | 24 | 5 | 30 | 16 | 15 | 9 | 24 | 20 | 9 | 0 | 0 | 4 | 0 | 32 | 1 | 1 | 15 | 0 | 96.7
5 | Nc1nc(-c2ccc3c(N)n[nH]c3c2)cc(N2CCC[C@@H](C(=O)Nc3ccccc3)C2)n1.O=C(O)C(F)(F)F.O=C(O)C(F)(F)F [GSK2288359] | 1 | 18 | 0 | 7 | 0 | 0 | 12 | 0 | 0 | 0 | 7 | 0 | 15 | 0 | 55 | 0 | 0 | 14 | 32 | 24
6 | CCc1nc(-c2cccc(N(C)S(=O)(=O)c3ccccc3)c2)c(-c2ccnc(Nc3ccc(N4CCN(C(C)=O)CC4)nc3)n2)s1 [GSK1645895] | 18 | 6 | 0 | 21 | 0 | 4 | 10 | 0 | 4 | 44 | 5 | 0 | 22 | 0 | 3 | 0 | 0 | 0 | 29 | 79
7 | Cl.Cn1ccc(-c2cccc(Nc3ccnc4cc(-c5nccs5)ccc34)c2)n1 [GW525701] | 0 | 0 | 0 | 17 | 0 | 2 | 13 | 0 | 26 | 52 | 33 | 37 | 0 | 0 | 8 | 10 | 12 | 16 | 0 | 11
8 | c1ccc(-c2ccc3c(-c4ccnc(Nc5ccc6c(c5)OCCO6)n4)cnn3n2)cc1 [GW818941] | 18 | 9 | 2 | 0 | 0 | 0 | 0 | 0 | 0 | 0 | 26 | 0 | 0 | 20 | 15 | 0 | 8 | 16 | 0 | 14
9 | CSc1ccc(NC2=C(c3ccccc3Cl)C(=O)NC2=O)cc1 [SB-342411] | 2 | 10 | 0 | 30 | 16 | 11 | 2 | 0 | 43 | 10 | 0 | 0 | 0 | 0 | 0 | 0 | 67 | 78 | 3 | 18
10 | COc1ccc(NC(=O)Nc2ccc(C)c(-c3ccc(C(=O)Nc4ccncc4)cc3)c2)cc1 [GSK1398475] | 0 | 0 | 0 | 5 | 0 | 3 | 10 | 0 | 9 | 88 | 44 | 0 | 6 | 0 | 5 | 8 | 2 | 0 | 6 | 33
11 | Nc1n[nH]c2nnc(-c3ccccc3)cc12 [SB-517389] | 0 | 16 | 0 | 28 | 0 | 17 | 11 | 0 | 29 | 9 | 7 | 0 | 0 | 0 | 0 | 0 | 72 | 92.4 | 57 | 34
12 | Cl.O=S(=O)(c1cccc(F)c1)c1ccc(Nc2ncnc3cc(Br)sc23)cc1Cl [GSK306886] | 0 | 37 | 0 | 8 | 0 | 47 | 6 | 0 | 9 | 2 | 0 | 0 | 15 | 0 | 9 | 0 | 7 | 0 | 14 | 99.2
13 | O=c1cc(N2CCOCC2)nc2n(Cc3cccc(Cl)c3)ccn12 [GSK2296823] | 0 | 0 | 22 | 0 | 0 | 7 | 17 | 12 | 0 | 21 | 0 | 0 | 0 | 0 | 0 | 0 | 28 | 0 | 9 | 20
14 | Cn1cc(-c2ccc3c(c2)CCN3C(=O)Cc2cccc(C(F)(F)F)c2)c2c(N)ncnc21 [GSK2606414] | 1 | 1 | 18 | 3 | 0 | 89 | 8 | 0 | 0 | 99.7 | 74 | 23 | 0 | 30 | 3 | 0 | 16 | 0 | 27 | 20
15 | CCc1nc(-c2cccc(C)c2)c(-c2ccnc(NC(=O)c3ccccc3)c2)s1 | 12 | 29 | 0 | 23 | 0 | 0 | 11 | 6 | 0 | 0 | 1 | 6 | 8 | 0 | 0 | 0 | 18 | 50 | 10 | 24
16 | Oc1ccc2ncnc(Nc3ccc(OCc4ccccc4)cc3)c2c1 [GI262866] | 26 | 10 | 3 | 0 | 0 | 0 | 0 | 0 | 0 | 7 | 7 | 11 | 0 | 0 | 0 | 0 | 16 | 0 | 18 | 100
17 | COc1ccc(Nc2nccc(N3CCC(NC(=O)Nc4ccc5c(c4)OCO5)C3)n2)cc1 (stereo not shown) [GSK1379745] | 5 | 0 | 0 | 26 | 14 | 17 | 0 | 14 | 0 | 15 | 21 | 35 | 20 | 0 | 0 | 0 | 8 | 5 | 7 | 25
18 | COc1ccc(NC(=O)c2ccc(-c3cc(-c4nnc(C)o4)ccc3C)cc2)cc1 [GW595885] | 0 | 11 | 0 | 0 | 0 | 13 | 8 | 0 | 2 | 13 | 9 | 18 | 0 | 0 | 0 | 0 | 20 | 0 | 4 | 14
19 | CCn1c(-c2ccncc2)nc2cnccc21 [SB-735216] | 18 | 0 | 11 | 1 | 0 | 0 | 8 | 0 | 0 | 0 | 7 | 0 | 0 | 0 | 0 | 2 | 4 | 2 | 17 | 0
20 | Fc1cccc(COc2ccc(Nc3ncnc4cc[nH]c34)cc2Cl)c1 | 36 | 22 | 53 | 20 | 45 | 22 | 29 | 8 | 8 | 9 | 0 | 0 | 16 | 1 | 55 | 6 | 8 | 25 | 22 | 100
